Screens as filed in PubChem.
VACV E9 pol inh – vaccinia E9 polymerase processive synthesis inhibitors, primary screen, biochemical, absorbance | Vaccinia virus DNA polymerase (E9) processive complex | in vitro processive DNA synthesis, absorbance read-out; stronger effect = lower value | normalized absorbance, % (test concentration not listed) | actives 0.94% (n = 46,000) | AID 493162, 2011; in the data active = normalized absorbance mostly below about 85%, no sharp cut-off; inactive = mostly above about 86%
Each line names hits and unclear results; the compound was inactive in the other large screens; ! = not confirmed by another sample. The sample as a whole holds a higher share of hits than the screen did.

O=C(COc1ccc2ccccc2c1)NCc1ccc2c(c1)OCO2	none
O=C(Cc1ccccc1)c1ccccc1	none
O=C1CCCc2nc(-c3ccc(O)cc3)ncc21	none
COc1cc2nc(N3CCN(C(=O)c4ccco4)CC3)nc(N)c2cc1OC	VACV E9 pol inh 85!
CN(C)CCCn1cc(C2=C(c3c[nH]c4ccccc34)C(=O)NC2=O)c2ccccc21	VACV E9 pol inh 68
Nc1nccc(-c2ccc(Oc3ccc(Cl)cc3)cc2Cl)n1	VACV E9 pol inh 76.4
COc1ccc(CNC(=O)c2cc(=O)[nH]c3ccc(S(=O)(=O)N4CCCCC4C)cc23)cc1 (stereo not given)	none
O=C1Nc2ccccc2/C1=C\C1=Cc2ccccc2OC1	none
C=C(C)CSc1nnc(SCc2cccc3ccccc23)s1	none
CCn1c(=O)c2cc(C(=O)NCC3CCCO3)sc2c2ccccc21 (stereo not given)	none
Oc1c(Cl)cc(Cl)cc1/C=N/c1ccnn1-c1ccccc1	none
O=C(O)C1CC(=O)N(CCc2ccccc2)C(=NCCc2ccccc2)S1 (stereo not given)	none
CCC1=Nc2cc(C(=O)N(C)Cc3ccccc3)ccc2Sc2ccc(C)cc21	none
CC(=O)Nc1nonc1Nc1cc(C)nn1-c1ccccc1	none
CN(C)c1ccc(N/C=C2/CCCC2=O)cc1	none
CC(=O)Nc1ccc2c(c1)C1C=CCC1C(c1cccc(Cl)c1Cl)N2 (stereo not given)	none
O=C(Nc1cccc(C(F)(F)F)c1)c1ccc(Br)o1	none
CSc1nc2c(sc(=S)n2-c2ccccc2C)c(=O)n1-c1ccccc1C	none
CCSC1=NC(C)(C)C=C(C)N1	none
CC1=C(C(=O)N2CCOCC2)C(c2ccc(N(C)C)cc2)C2=C(CC(C)(C)CC2=O)N1 (stereo not given)	none
NC12CC3CC(C1)CC(c1ccccc1)(C3)C2	none
Cc1csc2sc(C=NCc3cccs3)c(C)c12	VACV E9 pol inh 63
